Sampled rows, rich in hits. Any-hit rate of the full collection: about 9.2%.
ELG1 DNA repair: qHTS screen for small molecules that inhibit ELG1-dependent DNA repair in human embryonic kidney (HEK293T) cells expressing luciferase-tagged ELG1; HEK293T ELG1-luciferase reporter, luminescence, 16 h; DNA damage induced by 5-fluorouridine; Potency, µM (highest dose often 46.1 µM), most hits filed as inhibitors; 2.3% of 330,000 active; also: nearly all actives have a fitted effect of over 55% in size
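DMSO vehicle served as the neutral condition. Each well held 2,000 cells given 5-fluorouridine plus compound; after 16 hr at 37 °C/5% CO2, ONE-Glo was added and luciferase measured 30 min later.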
NPC1 promoter act: qHTS Assay for NPC1 Promoter Activators; Huh7 NPC1 promoter luciferase reporter, 24 h; Potency, µM (titrated, usually from 9.22 µM), usual class: activators; 2.4% of 320,000 active; also: nearly all actives have a fitted effect of over 60% in size
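Huh7 reporter cells (NPC1 promoter driving luciferase) are dosed with compound for 24 h at 37 °C, 5% CO2; luciferase detection reagent is then added and luminescence measured after 10 min at ambient temperature.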
SMN2 splice enh: qHTS Assay for Enhancers of SMN2 Splice Variant Expression. 2.8% of 210,000 active. Potency, µM (series often up to 46.1 µM), hits mostly activators. AID 1458, 2008. HEK293 SMN2-luciferase splicing reporter, luminescence, 30-36 h; also: nearly all actives have a fitted effect of over 55% in size
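qHTS luciferase splicing reporter: luminescence rises when SMN2 exon 7 is included in transfected HEK293 cells. Compound exposure lasted 30-36 h at 37C, with 4.5 mM final sodium butyrate as control, followed by a ONE-Glo read.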
Rab9 prom act: qHTS Assay for Rab9 Promoter Activators; Huh7 Rab9 promoter-luciferase reporter, luminescence, 24 h; Potency, µM (series often up to 9.22 µM), most hits filed as activators; 2.8% of 320,000 active; also: nearly all actives have a fitted effect of over 60% in size
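Quantitative HTS format; Huh7 Rab9-luciferase reporter cells (1500/well) receive compound 2 h post-plating, incubate 24 h at 37 °C, then get luciferase reagent for 10 min before luminescence reading.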
ELG1 genotox: qHTS screen for small molecules that induce genotoxicity in human embryonic kidney (HEK293T) cells expressing luciferase-tagged ELG1. HEK293T ELG1-luciferase reporter, luminescence, 16 h. Potency, µM (titrated, usually from 46 µM), most hits filed as activators. 1.3% of 330,000 active; also: nearly all actives have a fitted effect of over 60% in size
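16 hr compound incubation (37 °C, 5% CO2) of HEK293T cells carrying luciferase-tagged ELG1; luciferase then measured by ONE-Glo luminescence after 30 min at RT.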
FLuc counter: qHTS profiling assay for firefly luciferase inhibitor/activator using purifed enzyme and Km concentrations of substrates (counterscreen for miR-21 project); Luciferin 4-monooxygenase (Photinus pyralis), P08659; purified FLuc, Km substrates, luminescence inhibition; Potency, µM (series often up to 57.5 µM), actives largely listed as inhibitors; 6.9% of 360,000 active; AID 588342, 2011; also: nearly all actives have a fitted effect of over 55% in size
Target sequence (P08659 whole entry, looked up): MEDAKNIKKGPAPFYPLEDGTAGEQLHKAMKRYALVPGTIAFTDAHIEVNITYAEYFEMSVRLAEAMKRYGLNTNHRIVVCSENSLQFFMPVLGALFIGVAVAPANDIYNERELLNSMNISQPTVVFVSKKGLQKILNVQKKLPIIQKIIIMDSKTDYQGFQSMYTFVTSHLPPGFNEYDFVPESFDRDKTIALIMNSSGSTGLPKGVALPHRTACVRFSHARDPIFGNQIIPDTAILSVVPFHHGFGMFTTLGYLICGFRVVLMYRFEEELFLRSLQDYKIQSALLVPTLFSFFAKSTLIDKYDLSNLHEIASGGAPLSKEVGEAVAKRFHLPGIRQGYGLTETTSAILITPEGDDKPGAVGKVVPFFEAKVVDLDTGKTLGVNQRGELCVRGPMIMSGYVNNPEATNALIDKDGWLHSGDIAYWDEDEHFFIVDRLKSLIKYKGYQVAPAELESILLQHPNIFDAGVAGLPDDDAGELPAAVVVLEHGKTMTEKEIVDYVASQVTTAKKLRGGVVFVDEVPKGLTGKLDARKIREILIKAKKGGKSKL
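Biochemical qHTS of compounds, final roughly 60 µM downward over six points, against 10 nM purified firefly luciferase using Km concentrations of substrates (10 uM D-luciferin, 10 uM ATP) in Tris acetate pH 7.5 buffer; luminescence output.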
Numbers stand for hits; i = inactive; ? = inconclusive; nt = not tested or not shown; [ ] = another dose, or the depositor's remark. Calls follow the shape of the dose curve; as a rule, active = well fitted curve in the direction sought with a large enough effect; inconclusive = small, poorly fitted or top-dose-only effect, or another doubt; inactive = no such curve, though single readings can be large; an effect the other way counts as inactive or inconclusive.

SMILES | ELG1 DNA repair | NPC1 promoter act | SMN2 splice enh | Rab9 prom act | ELG1 genotox | FLuc counter
O=C(O)CCNS(=O)(=O)c1cccc2nsnc12 | i | i | nt | i | i | i
COc1cc(NC(=O)c2cc([N+](=O)[O-])ccc2NC(=O)CNC2CCCCC2)cc(OC)c1 | 20.6µM | i | nt | i | i | i
O=C(CCCOc1ccc(Cl)cc1)N1CCOCC1 | ? | i | i | i[1.84 µM] | ? | i
O=C(N/N=C/c1cc([N+](=O)[O-])ccc1O)c1cccc2cc[nH]c12 | 4.6µM | i | nt | i | i | i
Cc1ccc(-c2cc(C(=O)OCC(=O)N(C)C3CCS(=O)(=O)C3)c3ccccc3n2)o1 (configuration not stated) | ? | i | i | i | i | ?
COc1ccc(-c2oc3ncn4nc(COc5cccc(C)c5C)nc4c3c2-c2ccc(OC)cc2)cc1 | nt | nt | i | nt | nt | i
COc1ccc(C2=NNC(c3cc(Cl)cc4c3OCOC4)C2)c(O)c1 (configuration not stated) | ? | i | i | i | i | 13µM
Clc1ccc(-c2nsc(N3CCOCC3)n2)c(Cl)c1 | ? | 0.79µM | nt | 1µM | 3.3µM | 4.3µM
[O-]/C(=C(\C(=S)NCc1ccccc1)[n+]1ccccc1)c1ccc(Cl)s1 | i | i | i | i | i | i
COc1ccc2nc(NC(=O)C3CCCO3)sc2c1 (configuration not stated) | ? | 1.12µM | nt | ? | ? | 9.53µM
CCN(CC)S(=O)(=O)c1cccc(NC(=O)COc2ccc(Cl)cc2Br)c1 | ? | i | i | i | i | 21µM
CCC(C(=O)NCCC(C)C)N(C(=O)Cn1nnc(-c2ccc(C)cc2)n1)c1cccc(O)c1 (configuration not stated) | nt | nt | i | nt | nt | i
CC1CCc2c(sc(NC(=O)c3ccc(Cn4cc([N+](=O)[O-])cn4)o3)c2C#N)C1 (configuration not stated) | i | i | i | i | i | 13µM
CCCCC(=O)N(CCOC)c1nnc(-c2ccc(OC)cc2)s1 | i | i | ? | i | i | i[2.3 µM]
CCOC(=O)Cn1nnnc1C(C(C)C)N(Cc1cc2c(C)cc(C)cc2[nH]c1=O)C1CCCC1 (configuration not stated) | 18µM | i | i | i | i | i
COc1ccc(-c2cc(N)n(S(=O)(=O)c3ccc(F)cc3)n2)cc1OC | 5.8µM | i | i | i | i | i
CCc1ccc2c(c1)c1nnc(NN)nc1n2C | i | i | nt | i | i | i
O=C(Cc1ccccc1)NNC(=O)Nc1ccc(Cl)c(Cl)c1 | i | i | i | i | i | i
NC(=O)c1sc2nc3c(cc2c1N)CCCCCC3 | ? | 2.51µM | nt | ? | i | 19µM
CCN(CC(=O)Nc1ccc(OC)cc1)C(=O)Cc1cccs1 | i | i | nt | i | i | i
Nc1nc(-c2ccc3c(c2)CCC(=O)N3)cs1 | ? | i | ? | i | ? | ?
COCCN(C(=O)CNC(=O)c1cccs1)C(C(=O)NC(C)(C)C)c1ccccc1 (configuration not stated) | i | i | i | i | i | ?
CN(C)c1ccc(/C=C/c2nc3ccccc3s2)cc1 | i | i | i | ? | i | 0.107µM
COc1ccc(/C=C/C(=O)c2c(C)nc3ccccn23)cc1 | ? | ? | i | 3.5µM | i | 7.6µM
C=CCNC(=O)C(C)N1c2cccc3cccc(c23)S1(=O)=O (configuration not stated) | i | i | nt | i | i | i
SMILES | ELG1 DNA repair | NPC1 promoter act | SMN2 splice enh | Rab9 prom act | ELG1 genotox | FLuc counter
CCCc1nn(C)c(C(=O)Nc2cccc(Cl)c2)c1Cl | ? | i | i | ? | ? | 21µM
COc1ccc2nc(NC(=O)c3ccc4ncsc4c3)sc2c1 | ? | 2.8µM | ? | 1.8µM | 5.8µM | 1.1µM
Cc1cccc(C)c1OCC(=O)Nc1cccc(C(=O)O)c1 | ? | 1.4µM | 6.3µM | 2.5µM | ? | 2.1µM
CCc1ccc(NC(=O)c2cc3sc(Cl)cc3n2C)cc1 | nt | nt | 13µM | nt | nt | 5.4µM
CCCCCCc1c(O)nc(SCCN(C)C)[nH]c1=O | ? | i | nt | i | i | i
COc1ccccc1N1CCN(C(=O)CN2C(=O)c3ccccc3S2(=O)=O)CC1 | i | i | nt | i | i | i
Cc1cccc(NC(=O)c2cc([N+](=O)[O-])ccc2NCC2CCCO2)n1 (configuration not stated) | 14.6µM | i | i | i | i | i
N#C/C(=C/c1ccccc1[N+](=O)[O-])c1nnc2n1CCCCC2 | i | i | i | i | i | i
O=C(O)c1cc(=O)[nH]c2c(Cl)cccc12 | i | i | i | i | i | i
O=C(O)C1CCCN1S(=O)(=O)c1cccc2nsnc12 (configuration not stated) | i | i | nt | i | i | i
O=c1oc2ccccc2c(Nc2cc3ccccc3cc2O)c1[N+](=O)[O-] | ? | ? | nt | ? | i | 12µM
Cc1ccc(NC(=O)CSc2ncc3ccccn23)cc1 | ? | i | i | ? | i | ?
COc1ccc(CC(=O)Nc2ccc3c(c2)CCC3)cc1OC | 10µM | i | i | i | i | i
O=C(Cc1ccccc1)Nc1ncccn1 | i | i | nt | i | i | i
COc1ccc(C(=O)NCCn2cc(SCc3c(F)cccc3Cl)c3ccccc32)cc1 | nt | nt | i | nt | nt | i
COC(=O)c1ccc(/C=C/c2ccc3cccc(OC(C)=O)c3n2)cc1 | ? | 4µM | 16µM | 3.5µM | ? | 3.8µM
Cc1ccc(-c2ccnc(-c3ccc(O)cc3)n2)cc1 | ? | i | i | i | ? | 21µM
Cc1cc(C)nc(Nc2n[nH]c(-c3cccc4ccccc34)n2)n1 | ? | i | i | i | i | 12µM
Cc1ccc(C(NC(=O)Cc2cccs2)C(=O)Nc2ccc(C(C)C)cc2)cc1 (configuration not stated) | nt | nt | i | nt | nt | i
Cc1cc(C)c(NC(=O)CSc2nc(COc3ccccc3)nc3ccccc23)c(C)c1 | ? | i | i | i | i | i
N#Cc1ccc(C(=O)OCC(=O)N2CCCCCC2)cc1 | i | i | nt | i | i | i
O=c1oc(Nc2cccc(Cl)c2)nc2ccccc12 | ? | 2.8µM | 11µM | 0.79µM | 13µM | i
COc1cccc(NC(=O)/C=C/c2ccccc2[N+](=O)[O-])c1 | ? | ? | 3.2µM | 4µM | ? | 5.4µM
Cc1cccc(NC(=S)c2nc3ccccc3s2)c1 | ? | ? | 18µM | ? | ? | 3µM
N#C/C(=C\c1ccncc1)c1nc2ccccc2o1 | ? | i | nt | i | i | i
O=C(Nc1cccnc1)c1ccccc1O | ? | i | i | i | i | 15µM
Cc1ccc(OCCn2c(C3CC(=O)N(Cc4ccccc4)C3)nc3ccccc32)cc1 (configuration not stated) | 14.6µM | i | i | i | i | i

Bioassay records (PubChem BioAssay)
